Test results as given in PubChem BioAssay.
For some assays here: Measured potencies and affinities stand elsewhere. The source made the active and inactive calls.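 Rule for the calls, unless noted: active = compound raising the membrane signal above positive-control mean plus 3 SD in both repeats, and a primary screen hit; inactive = the rest.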

Tests used:
[1] = test system: TRPC4 beta (transient receptor potential cation channel C4), mouse; assay: activators of mouse TRPC4 channel, confirmation, cell-based, Fluo4 calcium, HEK293 TRPC4beta/mu-opioid, duplicates, 10 µM (AID 2426;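 active = fluorescence ratio normalized to control raised more than 50% in primary screen plus both repeat runs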); conditions: Fluo4 calcium fluorescence, at 10 µM; stronger effect = higher value
[2] = test system: transient receptor potential cation channel C4 beta (TRPC4), mouse; assay: activators of mouse TRPC4 channel, confirmation, cell-based, second round, Fluo4, HEK293 TRPC4beta/mu-opioid, 1 µM (AID 2461;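 active = primary screen active and over 50% activation in each of two duplicate runs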); conditions: Fluo4 calcium fluorescence, at 1 µM; stronger effect = higher value
[3] = test system: TRPC4 (transient receptor potential cation channel C4 beta), mouse; assay: positive allosteric modulators of mouse TRPC4, confirmation, cell-based, second round, Fluo-4, HEK293 TRPC4beta/mu-opioid, 1 µM (AID 2554;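 active = primary screen hit whose fluorescence ratio, in both repeats, exceeds the weak agonist control mean by 3 SD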); conditions: DAMGO EC20, Fluo-4 calcium flux, at 1 µM; stronger effect = higher value
[4] = test system: TRPC4 beta (transient receptor potential cation channel C4), mouse; assay: positive allosteric modulators of mouse TRPC4, confirmation, cell-based, Fluo-4, HEK293 TRPC4beta/mu-opioid (AID 2555;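 active = primary screen hit whose calcium fluorescence ratio, in both repeats, exceeds the weak agonist control mean by 3 SD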); conditions: DAMGO EC20, Fluo-4 calcium flux, at 10 µM; stronger effect = higher value
[5] = target: Short transient receptor potential channel 4 (Mus musculus) (UniProt Q9QUQ5); assay: inhibitors of mouse TRPC4 channel, confirmation, cell-based, Fluo4, HEK293 TRPC4beta/mu-opioid (AID 2636;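 active = calcium signal cut by more than 3 SD below the full-agonist control yet still positive, in both repeats and the earlier primary screen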); conditions: DAMGO, Fluo4 calcium flux, at 10 µM; stronger effect = higher value
[6] = target: Short transient receptor potential channel 4 (Mus musculus) (UniProt Q9QUQ5); assay: inhibitors of mouse TRPC4 channel, confirmation, cell-based, second round, Fluo4, HEK293 TRPC4beta/mu-opioid, 1 µM (AID 2637;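 active = calcium signal ratio cut to more than 3 SD under the fully stimulated control mean yet still positive, in both repeats and the primary screen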); conditions: Fluo4 calcium flux, DAMGO, at 1 µM; stronger effect = higher value
[7] = target: Short transient receptor potential channel 4 (Mus musculus) (UniProt Q9QUQ5); assay: mouse TRPC4 channel activators, dose response, cell-based, HEK293 TRPC4/mu-opioid, Fluo-4 calcium (AID 434937;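 active = primary screen activator hit with a dose response curve and TRPC4 channel activation at any tested dose; inactive = no activation, no dose response, or not a primary hit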); conditions: HEK293 TRPC4 cells, Fluo-4 calcium fluorescence ratio; series mostly up to 20 µM
[8] = target: Short transient receptor potential channel 4 (Mus musculus) (UniProt Q9QUQ5); assay: TRPC4 positive allosteric modulators, dose response, cell-based, HEK293 TRPC4/mu-opioid, Fluo-4 calcium, EC20 DAMGO (AID 434941;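 active = earlier screen potentiator hit that boosts the TRPC4 ion channel at some dose, with a dose response; inactive = no potentiation, no dose response, or not a prior hit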;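 note: calcium entry triggered by an EC20 dose of DAMGO at the co-expressed mu-opioid receptor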); conditions: HEK293 TRPC4/mu-opioid cells, Fluo-4 calcium fluorescence; series mostly up to 20 µM
[9] = target: Short transient receptor potential channel 4 (Mus musculus) (UniProt Q9QUQ5); assay: mouse TRPC4 channel inhibitors, dose response, cell-based, HEK293 TRPC4/mu-opioid, Fluo-4 calcium (AID 434942;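 active = primary screen inhibitor hit that blocks the TRPC4 channel at some tested dose, yielding a dose curve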); conditions: HEK293 TRPC4/mu-opioid cells, DAMGO-evoked Fluo-4 calcium ratio; series mostly up to 20 µM
[10] = target: Short transient receptor potential channel 6 (Mus musculus) (UniProt Q61143); assay: inhibition of mouse TRPC6 channel, confirmation, selectivity assay for TRPC4 inhibitor project, cell-based, HEK293, membrane potential dye, duplicate (AID 434948;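 active = active in primary screen and both duplicates, each dropping signal beyond three positive-control SD with fluorescence still positive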); conditions: HEK293 TRPC6, membrane potential dye fluorescence, at 10 µM, stimulated with maximal-effect acetylcholine; stronger effect = higher value
[11] = target: Short transient receptor potential channel 6 (Mus musculus) (UniProt Q61143); assay: activation of mouse TRPC6 channel, confirmation, selectivity assay for TRPC4 activator project, cell-based, HEK293, membrane potential dye, duplicate (AID 434950;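 active = membrane potential signal rise above negative control mean plus 3 SD in both duplicates, also active in the earlier TRPC4 screen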); conditions: HEK293 TRPC6, membrane potential fluorescence, at 10 µM; stronger effect = higher value
[12] = target: Short transient receptor potential channel 6 (Mus musculus) (UniProt Q61143); assay: TRPC6 potentiation by TRPC4 potentiator hits, confirmation, selectivity assay for TRPC4 potentiator project, HEK293 cells, membrane potential dye, duplicate (AID 434952); conditions: HEK293 TRPC6, membrane potential dye fluorescence, at 10 µM, maximal acetylcholine added after compound; stronger effect = higher value
[13] = target: Short transient receptor potential channel 4 (Mus musculus) (UniProt Q9QUQ5); assay: calcium flux activators in TRPC4/5HT1a cells, counter-screen for TRPC4 activator project, cell-based, second counter screen, HEK293 TRPC4/5HT1a, Fluo-4 (AID 434977;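 active = calcium signal rise above buffer-control mean plus 5 SD in both duplicates, and also a hit in the primary screen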); conditions: Fluo-4 calcium flux, at 10 µM; stronger effect = higher value
[14] = calcium flux inhibitors in TRPC4/5HT1a cells, confirmation, counter-screen for TRPC4 inhibitor project, cell-based, second counter screen, HEK293 TRPC4/5HT1a, Fluo-4 (AID 434978;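 active = primary screen active whose calcium signal fell more than 3 SD beyond the full-serotonin control mean in both duplicate plates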;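 for outcome: serotonin given first at submaximal then at maximal dose after compound preincubation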); conditions: Fluo-4 calcium flux, at 10 µM, serotonin added to trigger calcium flux; stronger effect = higher value
[15] = test system: TRPC4 (mouse), co-expressed with 5HT1a in HEK293; assay: calcium flux potentiators in TRPC4/5HT1a cells, confirmation, counter-screen for TRPC4 potentiator project, cell-based, second counter screen, HEK293 TRPC4/5HT1a, Fluo-4 (AID 434979;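 active = signal rise over 3 SD above mean of control wells given weak agonist, in both repeats and first screen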); conditions: Fluo-4 calcium flux, at 10 µM, serotonin added at its EC20 dose; stronger effect = higher value
[16] = calcium flux activation in mu-opioid HEK293 cells, confirmation, counter-screen for TRPC4 activator project, cell-based, HEK293 mu-opioid receptor line (AID 449723;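 active = hit in primary screen, with calcium signal over 5 SD above buffer well mean in both duplicates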;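 note: counter screen cells carry the mu-opioid receptor alone and lack TRPC4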); conditions: Fluo-4 calcium fluorescence, at 10 µM; stronger effect = higher value
[17] = calcium flux enhancement in mu-opioid HEK293 cells, confirmation, counter-screen for TRPC4 allosteric potentiator project, cell-based, HEK293 mu-opioid receptor line (AID 449724;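 active = calcium signal rise more than 3 SD above the low-dose agonist control mean, in both duplicate plates and the primary screen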); conditions: Fluo-4 calcium flux, at 10 µM, compound added before EC20 DAMGO stimulus; stronger effect = higher value

Short transient receptor potential channel 6 (Mus musculus), sequence (Q61143 whole entry, looked up): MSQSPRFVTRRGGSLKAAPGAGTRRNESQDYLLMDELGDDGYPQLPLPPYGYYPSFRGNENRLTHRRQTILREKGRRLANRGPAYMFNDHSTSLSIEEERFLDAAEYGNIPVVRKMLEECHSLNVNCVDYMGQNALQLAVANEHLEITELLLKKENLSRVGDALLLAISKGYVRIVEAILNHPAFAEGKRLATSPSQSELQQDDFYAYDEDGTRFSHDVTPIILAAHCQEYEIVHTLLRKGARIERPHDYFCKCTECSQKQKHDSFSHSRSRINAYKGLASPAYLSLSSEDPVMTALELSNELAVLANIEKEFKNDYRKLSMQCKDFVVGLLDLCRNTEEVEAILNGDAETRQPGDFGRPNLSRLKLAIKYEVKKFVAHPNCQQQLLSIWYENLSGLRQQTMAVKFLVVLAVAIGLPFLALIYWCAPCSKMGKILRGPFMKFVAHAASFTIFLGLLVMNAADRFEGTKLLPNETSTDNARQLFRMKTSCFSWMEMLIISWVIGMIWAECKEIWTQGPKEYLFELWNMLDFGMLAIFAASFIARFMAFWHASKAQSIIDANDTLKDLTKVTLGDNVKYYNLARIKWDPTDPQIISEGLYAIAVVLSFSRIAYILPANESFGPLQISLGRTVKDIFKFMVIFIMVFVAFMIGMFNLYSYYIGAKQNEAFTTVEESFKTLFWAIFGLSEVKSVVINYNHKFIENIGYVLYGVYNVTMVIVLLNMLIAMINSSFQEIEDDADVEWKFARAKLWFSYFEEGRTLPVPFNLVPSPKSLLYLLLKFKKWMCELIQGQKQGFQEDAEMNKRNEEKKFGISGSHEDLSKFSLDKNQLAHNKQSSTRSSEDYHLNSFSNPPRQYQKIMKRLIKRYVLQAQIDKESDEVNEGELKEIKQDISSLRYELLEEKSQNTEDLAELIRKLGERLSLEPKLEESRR
Short transient receptor potential channel 4 (Mus musculus), sequence (Q9QUQ5 whole entry, looked up): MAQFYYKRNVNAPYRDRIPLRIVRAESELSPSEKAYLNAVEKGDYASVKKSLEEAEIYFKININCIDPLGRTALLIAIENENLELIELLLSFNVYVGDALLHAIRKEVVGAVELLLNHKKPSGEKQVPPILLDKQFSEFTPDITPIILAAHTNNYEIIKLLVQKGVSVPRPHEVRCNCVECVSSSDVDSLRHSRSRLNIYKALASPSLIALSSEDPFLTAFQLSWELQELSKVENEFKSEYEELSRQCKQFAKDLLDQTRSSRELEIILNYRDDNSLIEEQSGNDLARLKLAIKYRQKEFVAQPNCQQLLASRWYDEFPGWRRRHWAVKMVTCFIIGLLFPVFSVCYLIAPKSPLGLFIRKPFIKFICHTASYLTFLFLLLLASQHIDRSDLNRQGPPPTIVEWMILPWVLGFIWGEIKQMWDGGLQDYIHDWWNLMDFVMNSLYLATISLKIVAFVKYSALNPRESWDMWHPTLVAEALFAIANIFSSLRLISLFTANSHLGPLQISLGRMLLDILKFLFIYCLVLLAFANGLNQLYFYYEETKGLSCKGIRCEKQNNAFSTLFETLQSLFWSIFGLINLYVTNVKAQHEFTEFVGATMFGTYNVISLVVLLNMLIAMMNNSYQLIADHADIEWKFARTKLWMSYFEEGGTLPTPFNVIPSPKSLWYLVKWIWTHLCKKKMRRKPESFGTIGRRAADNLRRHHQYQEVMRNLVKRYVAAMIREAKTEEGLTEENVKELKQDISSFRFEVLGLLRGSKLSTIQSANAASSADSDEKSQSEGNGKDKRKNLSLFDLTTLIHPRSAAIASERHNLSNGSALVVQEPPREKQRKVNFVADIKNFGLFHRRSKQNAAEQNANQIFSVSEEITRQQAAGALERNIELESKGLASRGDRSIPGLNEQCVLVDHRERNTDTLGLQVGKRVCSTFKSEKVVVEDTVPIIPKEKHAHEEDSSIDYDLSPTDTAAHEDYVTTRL

Cc1cc(=O)oc2cc(NC(=S)NCc3ccccn3)ccc12
inactive: outcome [1] | outcome [2] | outcome [3] | outcome [4] | outcome [5] | outcome [6] | outcome [7] | outcome [8] | outcome [9] | outcome [10] | outcome [11] | outcome [12] | outcome [13] | outcome [14] | outcome [15] | outcome [16] | outcome [17]

CCc1cc2c(SCC(=O)N(C)C3CCS(=O)(=O)C3)ncnc2s1 (stereo unspecified)
inactive: outcome [1] | outcome [2] | outcome [3] | outcome [5] | outcome [6] | outcome [7] | outcome [8] | outcome [9] | outcome [10] | outcome [11] | outcome [12] | outcome [13] | outcome [14] | outcome [16] | outcome [17]
active: potentiation [4] 35% | potentiation [15] 42.5%

CCOC(=O)C1=C(CNCCc2ccc(Cl)cc2)NC(=O)NC1c1cccc([N+](=O)[O-])c1 (stereo unspecified)
inactive: outcome [1] | outcome [2] | outcome [3] | outcome [4] | outcome [5] | outcome [6] | outcome [7] | outcome [8] | outcome [9] | outcome [10] | outcome [11] | outcome [12] | outcome [13] | outcome [14] | outcome [15] | outcome [16] | outcome [17]

N=c1c(C(=O)NCC2CCCO2)cc2c(=O)n3ccccc3nc2n1Cc1ccccc1Cl (stereo unspecified)
inactive: outcome [1] | outcome [2] | outcome [5] | outcome [6] | outcome [7] | outcome [8] | outcome [9] | outcome [10] | outcome [11] | outcome [12] | outcome [13] | outcome [14] | outcome [16] | outcome [17]
active: potentiation [3] 96% | potentiation [4] 102% | potentiation [15] 101%

CC1CCN(CCCCOc2ccc([N+](=O)[O-])cc2)CC1
inactive: outcome [1] | outcome [2] | outcome [3] | outcome [4] | outcome [5] | outcome [6] | outcome [7] | outcome [8] | outcome [9] | outcome [10] | outcome [11] | outcome [12] | outcome [13] | outcome [14] | outcome [15] | outcome [16] | outcome [17]

CCN1CCN(c2nc(N)c([N+](=O)[O-])c(Nc3ccc(C)cc3)n2)CC1
inactive: outcome [1] | outcome [2] | outcome [5] | outcome [6] | outcome [7] | outcome [8] | outcome [9] | outcome [10] | outcome [11] | outcome [12] | outcome [13] | outcome [14] | outcome [16] | outcome [17]
active: potentiation [3] 22% | potentiation [4] 13% | potentiation [15] 24.9%

Cc1ccc(Nc2c(N)c(=O)oc3ccccc23)cc1
active: potentiation [15] 33%
inactive: outcome [1] | outcome [2] | outcome [3] | outcome [4] | outcome [5] | outcome [6] | outcome [7] | outcome [8] | outcome [9] | outcome [10] | outcome [11] | outcome [12] | outcome [13] | outcome [14] | outcome [16] | outcome [17]

O=C(c1ccccc1F)N1CCN(c2ccc([N+](=O)[O-])cc2-n2cccc2)CC1
active: potentiation [4] 20% | potentiation [15] 17.1%
inactive: outcome [1] | outcome [2] | outcome [3] | outcome [5] | outcome [6] | outcome [7] | outcome [8] | outcome [9] | outcome [10] | outcome [11] | outcome [12] | outcome [13] | outcome [14] | outcome [16] | outcome [17]

NC(=O)c1nsc(C(=O)N(Cc2ccco2)C(C(=O)NCc2ccccc2)c2ccc(O)cc2)c1N (stereo unspecified)
inactive: outcome [1] | outcome [2] | outcome [3] | outcome [4] | outcome [6] | outcome [7] | outcome [8] | outcome [9] | outcome [10] | outcome [11] | outcome [12] | outcome [13] | outcome [15] | outcome [16] | outcome [17]
active: inhibition [5] 72% | inhibition [14] 40%

O=C(CNc1ccc(Br)cc1)c1ccc(O)cc1
inactive: outcome [1] | outcome [2] | outcome [3] | outcome [4] | outcome [6] | outcome [7] | outcome [8] | outcome [9] | outcome [11] | outcome [12] | outcome [13] | outcome [14] | outcome [15] | outcome [16] | outcome [17]
active: inhibition [5] 82% | inhibition [10] 60.5%

COC(=O)c1ccc(COc2ccc(/C=N/Nc3nc(C)cc(=O)[nH]3)cc2)cc1
inactive: outcome [1] | outcome [2] | outcome [3] | outcome [4] | outcome [5] | outcome [6] | outcome [7] | outcome [8] | outcome [9] | outcome [10] | outcome [11] | outcome [12] | outcome [13] | outcome [14] | outcome [15] | outcome [16] | outcome [17]

CC(=O)Nc1nc(-c2ccc3c(c2)CCN3C(=O)C2CC2)c(C)s1
inactive: outcome [1] | outcome [2] | outcome [3] | outcome [4] | outcome [5] | outcome [6] | outcome [7] | outcome [8] | outcome [9] | outcome [10] | outcome [11] | outcome [12] | outcome [13] | outcome [14] | outcome [15] | outcome [16] | outcome [17]

CCCC1C(=O)Nc2ccccc2N1C(=O)c1ccc(C(C)(C)C)cc1 (stereo unspecified)
inactive: outcome [1] | outcome [2] | outcome [3] | outcome [4] | outcome [5] | outcome [6] | outcome [7] | outcome [8] | outcome [9] | outcome [10] | outcome [11] | outcome [12] | outcome [13] | outcome [14] | outcome [16] | outcome [17]
active: potentiation [15] 30.4%
